Results taken from article PMC4336329 (PLoS ONE, 2015).
Among all 310,000 compounds or so, about 14,000 (4.5%) showed an effect of 50% or more. Effects have a minus sign here. The full list was thinned out, with strong results kept by preference.

Target: human ether-à-go-go-related gene (hERG) potassium channel (human, UniProt Q12809)
Test: primary screen, population patch clamp on CHO cells stably expressing hERG; higher = less effect of the substance
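Also: peak tail current of the secondary pulse compared with the same well before compound.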

Sequence of human ether-à-go-go-related gene (hERG) potassium channel (Q12809 whole entry, looked up): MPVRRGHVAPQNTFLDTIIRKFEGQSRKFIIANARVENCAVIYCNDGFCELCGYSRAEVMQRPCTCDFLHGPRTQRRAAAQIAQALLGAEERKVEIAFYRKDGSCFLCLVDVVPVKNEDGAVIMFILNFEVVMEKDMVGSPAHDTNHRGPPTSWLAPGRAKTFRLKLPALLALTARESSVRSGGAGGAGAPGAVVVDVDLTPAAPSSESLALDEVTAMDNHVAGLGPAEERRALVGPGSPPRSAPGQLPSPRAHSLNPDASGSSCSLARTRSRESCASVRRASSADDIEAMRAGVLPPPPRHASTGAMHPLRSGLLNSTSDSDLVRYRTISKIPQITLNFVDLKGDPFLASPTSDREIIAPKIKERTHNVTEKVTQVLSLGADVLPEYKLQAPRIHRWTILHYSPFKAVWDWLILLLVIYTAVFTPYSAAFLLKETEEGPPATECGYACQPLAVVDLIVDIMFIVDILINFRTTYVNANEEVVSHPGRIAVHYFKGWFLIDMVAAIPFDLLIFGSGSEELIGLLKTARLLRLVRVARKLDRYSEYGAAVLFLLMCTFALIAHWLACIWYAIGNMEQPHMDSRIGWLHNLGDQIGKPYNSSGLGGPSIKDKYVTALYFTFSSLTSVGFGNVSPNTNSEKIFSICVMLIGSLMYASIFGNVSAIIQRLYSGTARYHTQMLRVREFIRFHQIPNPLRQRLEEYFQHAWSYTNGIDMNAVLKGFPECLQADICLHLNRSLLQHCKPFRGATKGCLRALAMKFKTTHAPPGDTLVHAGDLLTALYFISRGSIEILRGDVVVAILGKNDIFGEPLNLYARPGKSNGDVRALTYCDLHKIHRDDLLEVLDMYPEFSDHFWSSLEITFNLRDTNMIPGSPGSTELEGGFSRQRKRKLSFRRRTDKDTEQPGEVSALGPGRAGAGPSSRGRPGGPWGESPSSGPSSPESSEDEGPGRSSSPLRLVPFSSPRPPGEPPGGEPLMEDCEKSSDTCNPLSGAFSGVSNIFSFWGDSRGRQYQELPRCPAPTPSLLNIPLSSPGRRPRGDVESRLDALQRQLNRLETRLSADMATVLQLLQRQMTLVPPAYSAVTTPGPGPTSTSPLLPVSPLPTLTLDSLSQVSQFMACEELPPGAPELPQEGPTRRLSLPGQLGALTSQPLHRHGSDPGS

| Structure (SMILES) | hERG current change (%, negative = inhibition) at 10uM [%] |
| --- | --- |
| Cl.OC(COCc1ccccc1)CN1CCN(Cc2ccc3c(c2)OCO3)CC1 (centres unmarked) | -45 |
| CCc1ccc(NC(=O)CNCc2ccc(OC)c(OC)c2)cc1.O=C(O)C(=O)O | -21.3 |
| CCc1nnc(NC(=O)C(NC(=O)c2ccccc2Cl)C(C)C)s1 (centres unmarked) | 0.192 |
| CC(C)Oc1ccc(C(CCNCc2ccc(O)cc2)c2ccccc2)cc1 (centres unmarked) | -58.7 |
| O=C(CN1C(=O)C(=O)N(C2CCCC2)C1=O)NCCc1ccc(Cl)cc1Cl | 10.4 |
| OCCNC(=S)Nc1ccc2c(c1)OCCO2 | 9.32 |
| CCOC(=O)c1cc(-c2ccc(OC(F)F)cc2)nc2nc(SC)[nH]c(=O)c12 | -42.7 |
| COc1ccccc1N(C)S(=O)(=O)c1ccc(C(=O)OCC(=O)NCc2cccs2)cc1 | 5.35 |
| O=C(Cc1ccc(Br)cc1)N1CCN(C(=O)c2ccco2)CC1 | -32.3 |
| Cc1cccc2sc(N(CCCN(C)C)C(=O)c3ccc(C(=O)c4ccccc4)cc3)nc12 | -53.2 |
| Nc1c2c(nc3ccccc13)CSCC2 | -57.3 |
| Cc1onc(-c2ccccc2)c1C(=O)N1CCN(c2ccc([N+](=O)[O-])cc2)CC1 | -36.4 |
| CCC1CCCCN1C(=O)CSc1nnc(CNC(=O)COc2ccc(Cl)cc2)o1 (centres unmarked) | -32.5 |
| CCc1nnc(NC(=O)CSc2nnc(CNc3cccc(C)c3)n2-c2ccccc2)s1 | 3.35 |
| Cc1cccn2cc(-c3ccc(F)cc3)nc12 | -14.1 |
| O=C(Nc1ccc(Cl)cc1)OC1CN2CCC1CC2 (centres unmarked) | -40.6 |
| O=[N+]([O-])c1ccc(Cl)c(NC(=S)N2CCCC2)c1 | 5.47 |
| Cc1ccc(C(=O)Nc2nc(N)n(-c3ccccc3)n2)cc1 | -0.817 |
| CCn1c(SCc2ccccc2)nnc1C1CCCCC1 | -11.2 |
| Clc1ccccc1Cn1c(/C=C/c2ccco2)nc2ccccc21 | 13.5 |
| COC(=O)c1c(C)oc2ccc(OC(=O)N3CCOCC3)cc12 | -8.62 |
| c1cncc(-c2nc(NCCCn3ccnc3)c3ccccc3n2)c1 | -53.5 |
| Cc1ccc(S(=O)(=O)N2CCN(C(=O)c3ccco3)CC2)cc1C | -4.01 |
| O=C(C[n+]1ccn(CCCNP2(=O)C=C(c3ccccc3)OC(c3ccccc3)=C2)c1)c1cccs1.[Br-] | -44.7 |
| CCOC(=O)C1=C(c2ccccc2)Nc2ncnn2C1c1ccc(OC)c(OC)c1OC (centres unmarked) | -5.55 |
| CC1(C)Cc2nc3oc4c(N(CCO)Cc5ccccc5)ncnc4c3cc2CO1 | -65.6 |
| COc1cccc(OC)c1OCCOc1ccc(C(=O)c2ccccc2)cc1 | -4.82 |

| Structure (SMILES) | hERG current change (%, negative = inhibition) at 10uM [%] |
| --- | --- |
| CCOC(=O)c1cnn(-c2cc(C)c3ccccc3n2)c1N | -1.77 |
| Cn1cnc2cc(NC(=O)c3ccc(Cl)cc3)ccc21 | -18.9 |
| CS(=O)(=O)Nc1ccc(C2=NN(C(=O)c3ccco3)C(c3cccc(F)c3)C2)cc1 (centres unmarked) | -78.3 |
| CSc1ccc(CN2CCC(n3nccc3NC(=O)CCCc3ccccc3)CC2)cc1 | -82.5 |
| CCc1cc(=O)oc2cc(C)cc(OC(C)C(=O)NCCCn3ccnc3)c12 (centres unmarked) | -30.9 |
| Cc1cc(C)cc(N(CCC#N)C(=O)COC(=O)CCc2c[nH]c3ccccc23)c1 | -32.6 |
| Clc1ccc(OCc2nnc(SCc3nc4ccccc4[nH]3)n2Cc2ccco2)cc1 | -36 |
| Cc1ccc(C(=O)Nc2ccc3c(c2)nc(CCNC(=O)c2ccco2)n3C)cc1 | 8.06 |
| Cn1c(=O)c2c(nc(SCCN3CCCCC3)n2Cc2ccccc2)n(C)c1=O | -76 |
| Nn1c(Cc2cccc3ccccc23)nnc1SCC(=O)N1CC(=O)Nc2ccccc21 | 7.01 |
| CN(C)CCOC(=O)c1sc2ccccc2c1Cl.Cl | -29.4 |
| C#CCn1ccc(O)c(Cc2c(F)cccc2Cl)c1=O | 8.2 |
| COc1cc(NC(=O)CN2CCN(Cc3ccc4c(c3)OCO4)CC2)cc(OC)c1.O=C(O)C(=O)O | -47 |
| COc1ccccc1NS(=O)(=O)c1cccc(N=C2N=C(N)c3ccccc32)c1 | 11.7 |
| CSc1nc(N2CCOCC2)c2c3c(sc2n1)CCCC3 | -2.32 |
| Cn1c(O)c(C=NC2C(=O)C3(C)CCC2C3(C)C)c(=O)n(C)c1=O (centres unmarked) | -0.548 |
| COC(=O)[C@H]1[C@H]2C[C@@H]3c4[nH]c5cc(OC)ccc5c4CCN3C[C@H]2C[C@@H](OC(=O)c2cc(OC)c(OC)c(OC)c2)[C@@H]1OC | -12.4 |
| Cc1cc(C)c(S(=O)(=O)c2ccccc2Cl)c(=O)[nH]1 | 10.7 |
| O=C(O)c1ccccc1C(=O)c1ccc(Sc2ccc(Cl)cc2)c([N+](=O)[O-])c1 | 6.94 |
| O=C(O)CCSc1nnc(SCC(=O)NCC(F)(F)F)s1 | 7.55 |
| COC(=O)C1(C)CC1(c1ccccc1)c1ccccc1 (centres unmarked) | -3.98 |
| O=C(COC(=O)Cc1ccc(-c2ccccc2)cc1)NCc1ccccc1 | 20.8 |
| CCOC(=O)N1CCN(Cc2nc(N)nc(Nc3ccc(C)cc3)n2)CC1 | -57.2 |
| O=C(NCc1ccccc1)C1CCN(S(=O)(=O)c2ccc(Cl)cc2)CC1 | 3.16 |
| c1nc(N2CCCCC2)c2[nH]cnc2n1 | 9.4 |
| Cc1nc(NCc2cccnc2)c2c3c(sc2n1)CCCC3 | -70.2 |
